Results filed as inconclusive are left out. Entries that show only a call come without a potency. Calls of active or inactive are those of the source. Calls come from the whole dose curve.
Potency is the fitted concentration of half-maximal effect.

This assay is described as follows: qHTS assay to identify small molecule agonists of the hypoxia (HIF-1) signaling pathway - cell viability counter screen (AID 1224844). Note: nearly all actives have a fitted effect of over 50% in size. Particulars: HRE-bla ME-180 viability, CellTiter-Glo luminescence, 17 h; series mostly up to 76.8 µM. An excerpt: National Center for Advancing Translational Sciences [NCATS]
NIH Chemical Genomics Center [NCGC]
U.S. Environmental Protection Agency [EPA]
National Institutes of Environmental Health Sciences [NIEHS]
National Toxicology Program [NTP]
U.S. Food and Drug Administration [FDA]
Hypoxia-inducible factor-1 (HIF-1) is the major hypoxia-regulated transcription factor that controls cellular responses to low oxygen concentration. HIF-1 is composed of two subunits: hypoxia responsive HIF-1-alpha and constitutively expressed HIF-1-beta, which is also known as aryl hydrocarbon receptor nuclear translocator. During hypoxic conditions, HIF-1-alpha heterodimerizes with HIF-1-beta and translocates into the nucleus where the HIF-1 complex binds to the hypoxia-response element (HRE) and activates expression of target genes such as VEGF (vascular endothelial growth factor). The HIF-1 pathway is essential to normal growth and development, and is involved in the pathophysiology of cancer, inflammation, and ischemia.
Using a beta-lactamase reporter-gene under control of the hypoxia response element, a cell-based assay [CellSensor(TM) HRE-bla ME-180 from Life Technologies, Carlsbad, CA] was used to measure hypoxia-induced signaling. Tox21 10K library compounds were measured for their ability to induce the reporter gene activity. The cytotoxicity of the Tox21 compound library against HRE-bla ME-180 cell line was tested in parallel by measuring cell viability using CellTiter-Glo assay (Promega, Madison, WI) in the same assay wells.
Tox21 Assay Protocol Summary:
HRE-bla ME-180 cells were dispensed at 2,000 cells per well in 6 uL of assay medium containing 0.5% dialyzed FBS into black wall/clear-bottom 1536-well plates using a Multidrop Combi (Thermo Scientific, Waltham, MA) dispenser. After the assay plates were incubated at 37C and 5% CO2 for 5 hrs, 23 nL of compounds dissolved in DMSO, positive controls or DMSO only was transferred to each well of the assay plate using a Pintool station (Kalypsys, San Diego, CA). The assay plates were incubated at 37C and 5% CO2 for 17 hrs. One uL of LiveBLAzerTM B/G FRET substrate (CCF4-AM) (Life Technologies) was added to each well using a Flying Reagent Dispenser (FRD, Aurora Discovery, San Diego, CA). After 2 hr incubation at room temperature, fluorescence intensity (405 nm excitation, 460 nm and 530 nm emissions) was measured using an Envision plate reader (PerkinElmer, Shelton, CT). For cytotoxicity, 4 ul/well of CellTiter-Glo reagent was added into the assay plates using an FRD. After 30 min incubation at room temperature, the luminescence intensity was measured using a ViewLux plate reader (PerkinElmer).
In general terms: In qHTS, concentration-response curves come from the screen itself.
Consider `O=S1(=O)OC(c2cc(Br)c(O)c(Br)c2)(c2cc(Br)c(O)c(Br)c2)c2ccccc21`, for which the Potency is 6.34 µM (active).

In the case of `CN(C)c1ccc(N(C)C)cc1`, the Potency entry was “inactive”. For the compound `O=Cc1ccc2c(c1)OCO2`, the Potency result is “inactive”. As for `O=C(CBr)c1ccccc1`, the Potency result is “inactive”. With `Clc1cccc(SC2CCNCC2)n1` the entry was “inactive”; with `CC(C)(CCl)C(=O)Cl`, “inactive”. With `Clc1cc(C(Cl)(Cl)Cl)cnc1Cl` the entry was “inactive”; with `O=C1CN=C(c2ccccc2)c2cc(Cl)ccc2N1CC1CC1`, “inactive”. With `C=CCN1CC[C@]23c4c5ccc(O)c4O[C@H]2C(=O)CC[C@@]3(O)[C@H]1C5` the entry was “inactive”; with `ClCC(Br)CBr` (stereo not given), “inactive”; with `CC(=O)[C@H]1CC[C@H]2[C@@H]3CC[C@H]4C[C@](C)(O)CC[C@]4(C)[C@H]3CC[C@]12C`, “inactive”. `CCc1ccc(C(=O)NN(C(=O)c2cc(C)cc(C)c2)C(C)(C)C)cc1`: the Potency entry was “inactive”. `CCCCc1c(C)nc(NCC)nc1OS(=O)(=O)N(C)C`: the Potency result is “inactive”. With `C[C@H]1CNCCc2ccc(Cl)cc21` the entry was “inactive”; with `COP(=S)(OC)Oc1cc(Cl)c(I)cc1Cl`, “inactive”. `CCCCNP(N)(N)=S`: the Potency entry is “inactive”.

For the compound `O=C1C(=O)c2cccc3cccc1c23`, the Potency entry is “inactive”. Take `Cn1sc(Cl)cc1=O`: the Potency result is “inactive”.

For the compound `IC(I)=C(I)I`, the Potency is 11 µM (active). With `O=C(O)C1(c2ccc3c(c2)OC[C@H](Cc2ccc(-c4ccccc4)cc2)[C@H]3O)CCCC1` the figure was 17.4 µM (active); with `CCC(COC(=O)c1cc(OC)c(OC)c(OC)c1)(c1ccccc1)N(C)C` (stereo not given), “inactive”; with `CCOC(=O)CBr`, “inactive”. With `CN(N=O)c1ccc([N+](=O)[O-])cc1` the entry was “inactive”; with `Cc1ccccc1C(=O)Nc1cccc(OC(C)C)c1`, 27.5 µM (active); with `C=CC(=O)OC`, “inactive”. In the case of `O=C(O)c1ccccc1C(=O)Nc1cccc2ccccc12`, the Potency result was “inactive”.

Regarding `CCCCN=C=O`, the Potency result is “inactive”.

For the compound `C=CC(C)=O`, the Potency entry was “inactive”.

For the compound `C/C(=C\c1ccccc1)[N+](=O)[O-]`, the Potency is 38.9 µM (active). With `CN1[C@@H]2CC[C@H]1CC(OC(=O)c1cc(Cl)cc(Cl)c1)C2` (stereo not given in full) the entry was “inactive”; with `ClC=C(Cl)Cl`, “inactive”; with `COP(=S)(OC)Oc1ccc([N+](=O)[O-])cc1Cl`, “inactive”. `OCCCBr`: the Potency entry is “inactive”.

For `CC(C)=CCOc1c2occc2cc2ccc(=O)oc12`, the Potency entry is “inactive”. With `CC(C)(OO)c1ccccc1` the entry was “inactive”; with `CCCC(Cn1cncn1)c1ccc(Cl)cc1Cl` (stereo not given), “inactive”; with `CCCCC(CC)COP(=O)(Oc1ccccc1)Oc1ccccc1` (stereo not given), “inactive”.

For the compound `O=C(CBr)OCc1ccccc1`, the Potency result is “inactive”. `Brc1ccc(Oc2ccccc2)cc1`: the Potency result is “inactive”. As to `O=C(NC(=O)c1c(F)cccc1F)Nc1cc(Cl)c(Oc2ncc(C(F)(F)F)cc2Cl)c(Cl)c1`, the Potency result is “inactive”.

The values above are taken from PubChem BioAssay (Tox21).
